Screens as filed in PubChem.
PKA-R1A activ = activators of PKA-R1A complex. P00514+P68181. activation, % at 11.4 µM. actives 0.083% (n = 340,000). AID 504707. PKA-R1A dissociation, Cy5-IP20 fluorescence polarization; scaled: DMSO 0%, 113 µM cGMP 100%;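 active = percent activation above the mean of all tested compounds plus 3 SD, cut at about 19% in these data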;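 also: higher means more PKAc released from R1A so a rise in polarization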
PKA-R2B activ = activates the human PKA-R2B holoenzyme complex. PKA-R2B holoenzyme dissociation, Cy5-IP20 fluorescence polarization; R2B truncated from residue 108, S112A mutant; 0% DMSO only, 100% 113 µM cGMP. activation, % at 11.4 µM. actives 0.079% (n = 340,000);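 active = activation above a cutoff set at the mean over all compounds plus 3 SD, cut at about 18% in these data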;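 also: higher means more holoenzyme dissociation and a rise in polarization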
Target sequence (P31323 whole entry, looked up, other chains not shown, the tested form may be a part): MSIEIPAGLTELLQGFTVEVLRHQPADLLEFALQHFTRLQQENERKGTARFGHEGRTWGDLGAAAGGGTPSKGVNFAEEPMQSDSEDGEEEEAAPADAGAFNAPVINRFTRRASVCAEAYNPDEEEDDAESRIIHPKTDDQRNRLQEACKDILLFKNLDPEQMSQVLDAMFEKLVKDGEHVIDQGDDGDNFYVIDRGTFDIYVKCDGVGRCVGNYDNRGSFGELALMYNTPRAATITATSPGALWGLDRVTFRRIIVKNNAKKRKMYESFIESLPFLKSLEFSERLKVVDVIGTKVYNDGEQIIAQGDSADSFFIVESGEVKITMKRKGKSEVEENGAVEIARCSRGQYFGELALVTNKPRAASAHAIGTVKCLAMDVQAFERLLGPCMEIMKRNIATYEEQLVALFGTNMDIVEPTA
MsrA act = bovine methionine sulfoxide reductase A activation | purified bovine MsrA, absorbance read-out | activation, % at 10.6 µM | actives 0.3% (n = 360,000); in the data active = activation above about 7.5%;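 also: 0% = vehicle and 100% = reference activator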
SUMO Mot1 rescue = inhibitors of SUMOylation pathway: yeast Mot1-301 growth rescue; S. cerevisiae Mot1-301 growth rescue, ATP luminescence, 38.5C; percent above DMSO median, 100 means doubled; growth rescue, % at 18.8 µM; actives 1% (n = 320,000); AID 2716;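 active = every valid replicate shows activation above 250% relative to neutral control wells; inactive = the rest, any valid replicate at or below 250%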;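 also: OY570 slx delta 5 strain wells were the positive control but not used for scaling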
MsrA inh = bovine MsrA inhibition. purified bovine MsrA, absorbance read-out. inhibition, % at 15.5 µM. actives 0.75% (n = 360,000); in the data active = inhibition above about 4.5%;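 also: 0% = vehicle wells with enzyme and 100% = reference inhibitor wells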
Mot1 SUMO dose = SUMO pathway inhibitors in yeast Mot1-301 growth. growth activity, percent, % at 42 µM. S. cerevisiae Mot1-301 galactose growth, ATP luminescence, 24 h; -100 = growth of slx-deleted rescue strain. shares compounds with SUMO Mot1 rescue. 2,300 tested, under 10 active;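 active = Signal drops as the depositor expects, and the fitted half-maximal dose is no more than ten times the top valid tested dose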;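 also: more negative values mean stronger growth rescue toward the control strain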
R1A FP artifact = fluorescence polarization artifact in PKA-R1A activator counter-screen; Cy5-IP20 peptide alone, fluorescence polarization artifact counterscreen; shares compounds with PKA-R1A activ; actives 7% (n = 280); activation, % at 11.4 µM; AID 504799;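 active = mean activation over triplicate runs exceeds the adjusted cutoff derived for the parent primary screen, cut at about 19% in these data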;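 also: no PKA protein present so any polarization rise reflects compound interference; 0% = tracer peptide mix alone and 100% = mix with added PKA catalytic subunit; higher means stronger polarization artifact and likely false positive in parent screen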
PKA-R1A act conf = confirmation of PKA-R1A complex activators | activation, % at 11.4 µM | Cy5-IP20 fluorescence polarization, PKA-R1A holoenzyme dissociation | shares compounds with PKA-R1A activ | actives 9% (n = 280);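 active = mean activation over replicate wells exceeds the adjusted hit threshold taken from the earlier primary screen, cut at about 20% in these data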;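 also: 0% = holoenzyme mix with DMSO only and 100% = cGMP-activated control wells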
* hit, by the source's call. The list is not random: actives were taken first. Their share in the collection is about 2%.

COC(C(=O)Nc1ccnn1C1CCN(Cc2cnn(C)c2)CC1)c1ccccc1 (stereo unspecified) was read as PKA-R1A activ 1, PKA-R2B activ -1, MsrA act -5, SUMO Mot1 rescue 497*, MsrA inh 0 and Mot1 SUMO dose 0.
Screening O=C1CC(=O)C(n2cncn2)C(c2ccc(Cl)cc2Cl)C1 (stereo unspecified) returned PKA-R1A activ 4, PKA-R2B activ 4, MsrA act -2, SUMO Mot1 rescue active and Mot1 SUMO dose 0.
For Cc1cc(/C=C(/C#N)c2nc3ccccc3[nH]2)c(C)n1-c1ccccc1C(=O)O the results were PKA-R1A activ 3, PKA-R2B activ 0, MsrA act -2, SUMO Mot1 rescue 19 and MsrA inh 2.
Screening N#Cc1ccc(C23CC4(C2)[C@H](CN(Cc2ccc(C(F)(F)F)cc2)[C@@H]4c2ccccc2)C3c2ccc(C(F)(F)F)cc2)cc1 (stereo partly specified) returned SUMO Mot1 rescue 427*, MsrA inh 0 and Mot1 SUMO dose 0.
`Cc1cc2c(nc1C)CCCN2Cc1ccccn1` gave MsrA inh 0.
Screening CCCCn1c(N)c(N(CC(C)C)C(=O)CSCC(=O)Nc2cccc(C)c2)c(=O)[nH]c1=O returned PKA-R1A activ 0, PKA-R2B activ 5, MsrA act -1, SUMO Mot1 rescue 366*, MsrA inh -1 and Mot1 SUMO dose 0.
Screening NC(=O)CC(NC(=O)Cc1cccc2ccccc12)c1ccc(NCCCN2CCCC2=O)c([N+](=O)[O-])c1 (stereo unspecified) returned PKA-R1A activ -8, PKA-R2B activ -11, MsrA act -11, SUMO Mot1 rescue active, MsrA inh 0 and Mot1 SUMO dose 0.
Screening CC1(C)Cc2c(cnn2-c2ccc(F)cc2)C(NC(=O)CCCN2CCCCC2=O)C1 (stereo unspecified) returned PKA-R1A activ -7, PKA-R2B activ -9, MsrA act -4, SUMO Mot1 rescue 523*, MsrA inh 1 and Mot1 SUMO dose 0.
C[C@@H]1CCCCO[C@H](CN(C)S(=O)(=O)c2cn(C)cn2)[C@@H](C)CN([C@H](C)CO)C(=O)c2cc(NC(=O)CCCN(C)C)ccc2O1 was read as MsrA inh 1.
Screening COC(=O)c1ccccc1NC(=O)CSc1nnnn1CC(=O)O returned PKA-R1A activ 3, PKA-R2B activ -1, MsrA act -4, SUMO Mot1 rescue 616*, MsrA inh 0 and Mot1 SUMO dose 0.
For COc1ccc(N2C(=O)CSC2c2ccc([N+](=O)[O-])cc2)cc1 (stereo unspecified) the results were PKA-R1A activ 20*, PKA-R2B activ 1, MsrA act -1, SUMO Mot1 rescue 580*, MsrA inh 0, Mot1 SUMO dose 1, R1A FP artifact 0 and PKA-R1A act conf 1.
Cc1cc(N2CCN(CC(C)(C)O)C[C@@H]2C)ccc1N1CCN(CC(C)(C)O)[C@H](C)C1 was read as MsrA inh 1.
O=C(NCCCn1ccnc1)Nc1cccc2ccccc12 was read as PKA-R1A activ -11, PKA-R2B activ -4, MsrA act -8, SUMO Mot1 rescue 762*, MsrA inh 0 and Mot1 SUMO dose 0.
`C[C@H](NC(=O)c1nc[nH]c1C(=O)N(C)CCO)c1ccccc1` gave MsrA act -8 and MsrA inh 0.
Oc1c(Br)cc(Cl)cc1C=Nc1ccccc1Br was read as PKA-R1A activ -5, PKA-R2B activ 8, MsrA act -6, SUMO Mot1 rescue 634*, MsrA inh 0 and Mot1 SUMO dose 1.
`Cc1cc(N/C(=C\C(=O)c2ccccc2)c2ccccc2)ccc1Br` gave MsrA inh 0.
Screening COCCn1c(-c2ccc(OC)cc2)nc2ccccc21 returned PKA-R1A activ 7, PKA-R2B activ -4, MsrA act -1, SUMO Mot1 rescue -13 and MsrA inh 0.
`O=C(N[C@H](Cc1ccccc1)C(=O)N(CCC1=CCCCC1)CC1CC1)[C@H]1O[C@@H](n2ccc(=O)[nH]c2=O)[C@H](O)[C@@H]1O` gave MsrA inh -1.
For COc1ccc(C2CC(=O)C(c3ccc(Br)cc3)=CN2Cc2ccccc2)cc1 (stereo unspecified) the results were MsrA inh 0.
Screening CN(C)CCNC(=O)c1onc(CSc2ccc(F)c(F)c2)c1C(=O)NCCN(C)C returned PKA-R1A activ 2, PKA-R2B activ 3, MsrA act 0, SUMO Mot1 rescue 578*, MsrA inh 1 and Mot1 SUMO dose 0.
Screening CC(=O)c1ccc(NC(=O)CSc2nnc(-c3ccco3)o2)cc1 returned PKA-R1A activ 0, PKA-R2B activ 5, MsrA act -1, SUMO Mot1 rescue 426*, MsrA inh -2 and Mot1 SUMO dose 0.
`O=C(c1ccc2c(=O)n(Cc3ccccc3Cl)c(=S)[nH]c2c1)N1CCOCC1` gave PKA-R1A activ -15, PKA-R2B activ -8, MsrA act -2, SUMO Mot1 rescue 422*, MsrA inh 0 and Mot1 SUMO dose 1.
Cc1cccc(CN2[C@H](COCc3ccccc3)C=CS2(=O)=O)c1 was read as MsrA act -4 and MsrA inh 0.
`COCCNC(=S)N(C)[C@H]1C[C@H]2c3[nH]c4cccc(-c5ccccc5)c4c3CCN2C(=O)[C@H]1[C@H](C)O` gave MsrA inh -2.
Screening O=C(O)c1ccc(COc2c(F)c(F)cc(F)c2F)cc1 returned PKA-R1A activ 1, PKA-R2B activ 4, MsrA act -9, SUMO Mot1 rescue active, MsrA inh -1 and Mot1 SUMO dose 0.
Screening COc1ccc(N2C(=O)c3ccccc3NC(=O)C2C(=O)NCCc2ccccc2F)cc1 (stereo unspecified) returned MsrA inh -1.
`Cc1nc(N)sc1C(=O)N/N=C/c1ccc([N+](=O)[O-])cc1` gave MsrA act -8, SUMO Mot1 rescue -25 and MsrA inh 0.
